# Screens from PubChem.
# Compounds with a hit are over-represented: about 0.61% of the library has one in this group of screens.
# Sa ugtP lethal – growth inhibition of S. aureus ugtP deletion strain; growth inhibition, % (concentration not given with the values); S. aureus RN4220 ugtP deletion, OD600 growth, 16 h; actives 0.54% (n = 330,000); AID 1259309; in the data active means growth inhibition above about 68%;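 further: plate controls were untreated wells for no effect and antibiotic for full effect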
# RN4220 kill – kills Staphylococcus aureus RN4220; S. aureus RN4220 growth, OD600, 16 h; actives 0.33% (n = 330,000); inhibition, % (no concentration beside the values); in the data active means inhibition above about 85%;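 further: plate controls were untreated cells for no effect and reference antibiotic for full effect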
# Mtb hypoxia inh – Mtb hypoxia fluorescent reporter inhibition | actives 0.1% (n = 300,000) | fluorescence inhibition, % (no concentration beside the values) | M. tuberculosis hypoxia-regulated fluorescent reporter, fluorescence; in the data active means fluorescence inhibition mostly above about 23%, no sharp cut-off; inactive means mostly below about 17%
# Mtb bLac sens – beta-lactam sensitization of Mtb H37Rv; inhibition, % at 25 µM; AID 434955; M. tuberculosis H37Rv growth with meropenem, percent inhibition; actives 0.27% (n = 330,000); call rule not given here;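 further: growth measured after seven days incubation then overnight dye step; 0% = bacteria only wells and 100% = bacteria with antibiotic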
# Active calls of the source: *; · = no result given; ! = not confirmed by another sample.
SMILES,Sa ugtP lethal,RN4220 kill,Mtb hypoxia inh,Mtb bLac sens
Oc1ccc(N=Nc2ccc3ccccc3c2)cc1,99*,99*,4,25
CCCN(CCC)S(=O)(=O)c1ccc(C(=O)Nc2nnc(-c3cccc(OC)c3)o2)cc1,100*,99*,-5,97
O=C(CCc1ccccc1)NC(c1cccs1)c1cc(Cl)c2cccnc2c1O (configuration not stated),16,76,14,·
CCC[C@@H](CN1CCC[C@H]1CN1C(N)=NC[C@H]1CC(C)C)N1C[C@@H]([C@H](C)CC)N(CCCC2CCCC2)C1=N,101*,101*,·,100
Cc1ccc(-c2nc3ccccc3nc2-c2ccccc2)cc1,86*,-2,3,-15
COC(=O)N/N=C/c1ccc([N+](=O)[O-])o1,·,·,·,-1
CN(N=Cc1cc(Cl)cc(Cl)c1O)C(=S)NC(C)(C)C,100*,100*,13,·
Cc1ccc(Cn2ccc(=O)c(OCc3ccccc3)c2C)cc1,-3,4,·,2
O=C(O)CCN1C(=O)/C(=C/c2cn(-c3ccccc3)nc2-c2cccs2)SC1=S,93*,38,7,·
O=C(Nc1ccc([N+](=O)[O-])cc1)Nc1ccc(OC(F)F)c(Cl)c1,100*,99*,-6,100
Cc1cc(C(=O)NN=Cc2ccc([N+](=O)[O-])s2)n[nH]1,98*,100*,·,·
CCCc1cc(=O)n2[nH]cc(-c3ccc(Cl)cc3)c2n1,99*,99*,-1,98
c1ccc(N=Nc2ccc3cccccc2-3)cc1,95*,15,4,72
O=C(NC(=S)Nc1ccc(O)cc1)C1CCCC1,87*,2,16,2
Cc1cccc(C)c1OCc1nc2ccccc2c(=O)n1N=Cc1c[nH]c2ccccc12,9,42,10,·
COc1cccc(C(=O)NNC2=C(C(=O)C(F)(F)F)CCC2)c1,93*,-6,0,15
Cc1nc(-c2cccc(NS(=O)(=O)c3ccccc3)c2)cs1,25,6,·,-10
O=C(COC(=O)c1ccc2c(c1)OCCO2)Nc1cccc(S(=O)(=O)N2CCOCC2)c1,14,8,18,10
O=C1C=C(NC(=O)Nc2ccc(Cl)c(Cl)c2)CCC1,100*,100*,6,55
Clc1ccc2[nH]c3c(c2c1)CCc1cn[nH]c1-3,79,98*,-8,76
C=C1C(O)C(CC(C)C)N(Cc2ccccc2Br)S1(=O)=O (configuration not stated),4,12,17,·
COC(=O)[C@@]1(Cc2ccc(F)cc2)C2c3cc(C(=O)N(C)C)n(Cc4ccccc4)c3CC2CN1C(=O)c1ccccc1 (some centres not stated),-14,7,10,·
COc1nc(Cl)cn(-c2ccc(C)cc2)c1=O,0,9,3,1
O=C(O)C(Cc1ccccc1)N1C(=O)c2c(Cl)c(Cl)c(Cl)c(Cl)c2C1=O (configuration not stated),86*!,39,3,-6
O=Cc1c(N2CCSCC2)nc2ccccn2c1=O,1,0,40*,55
SMILES,Sa ugtP lethal,RN4220 kill,Mtb hypoxia inh,Mtb bLac sens
CCCCN(CC)S(=O)(=O)c1ccc(C(=O)Nc2nnc(CSC)o2)cc1,17,47,5,·
O=C1c2ccccc2-c2cccc(NS(=O)(=O)c3ccc(C(F)(F)F)cc3)c21,97*,97*,6,-12
O=C(CSc1nnc(-c2ccc3c(c2)OCO3)o1)Nc1ncc(C(F)(F)F)cc1Cl,97*,75,3,83
O=[N+]([O-])c1ccccc1/C=C/C=Nn1c(-c2cc(-c3ccccc3)n[nH]2)n[nH]c1=S,-10,5,9,·
CCOc1cccc(-c2c(C(=O)NN=C(C)c3ccncc3)nnn2-c2nonc2N)c1,5,3,17,·
CC(=O)NC(=S)Nc1ccc(-c2nc3ccc(C)cc3s2)cc1,-7,-5,·,54
CCCc1ccc(-c2cc(C(=O)N/N=C/c3ccc([N+](=O)[O-])o3)c3ccccc3n2)cc1,·,·,·,100
Cc1ccc(S(=O)(=O)NN=C2CC(c3ccccc3)Oc3ccccc32)cc1 (configuration not stated),27,-2,·,·
Cc1ccc2c(c1)C(=O)N1C3c4cc(Br)ccc4OCC3C(c3ccccc3)[C@]1(C)C(=O)N2 (some centres not stated),-16,-4,-3,·
CC(=O)N1CCc2c(sc(NC(=O)c3ccc([N+](=O)[O-])o3)c2C#N)C1,90*,16,40*,·
COc1ccc(N2CC(C(=O)N3CCN(c4ccccc4F)CC3)CC2=O)cc1 (configuration not stated),-1,2,-1,1
COc1ccc(-c2c(-c3ccccc3OC)sc3ccccc23)cc1,87*,-10,2,1
CN(C)CCOc1ccc(-c2c(-c3ccccc3)sc3ccccc23)cc1,100*,100*,51*,100
CCOC(=O)C1C2COc3ccc(Br)cc3C2N2C(=O)c3ccc(Cl)cc3NC(=O)[C@@]12C (some centres not stated),7,-5,19,·
CC(NC(=O)NNC(=O)c1ccncc1)(C(F)(F)F)C(F)(F)F,8,6,0,99
Cc1cc(N2CCCCC2)nc(-c2ccc(Br)cc2)n1,87*,-2,17,48
CC1(C)Oc2ccc3ccc(=O)oc3c2CC1OC1OC(CO)C(O)C(O)C1O (configuration not stated),-1,0,9,·
Clc1ccc2c(NN=Cc3cccc(Br)c3)ccnc2c1,101*,101*,1,·
CN(C)S(=O)(=O)c1cccc(NC(=S)Nc2cc(Cl)cc(Cl)c2)c1,100*,100*,9,91
O=C(CCCOc1ccccc1)Nc1ccc(S(=O)(=O)N2CCOCC2)cc1,-7,-13,17,2
COc1ccccc1C1C(c2cccc(Cl)c2)=NN(c2ccc(Br)cc2)C1C(=O)N1CCOC1=O (configuration not stated),12,-1,3,·
O=C(C=NO)NCc1cccnc1,2,7,-9,·
CC1CCCCN1S(=O)(=O)c1ccc(C(=O)Nc2nnc(-c3ccncc3)o2)cc1 (configuration not stated),8,28,2,88
COc1cccc2sc(Nc3nc(-c4ccccn4)cs3)nc12,99*,99*,-69,98
Cc1ccc(S(=O)(=O)N2C(c3ccc(Cl)c(Cl)c3)CC=C(C(=O)O)C2c2ccc(Cl)cc2)cc1 (configuration not stated),90*,80,12,·
SMILES,Sa ugtP lethal,RN4220 kill,Mtb hypoxia inh,Mtb bLac sens
C=CCn1c(O)c(C2=c3ccccc3=NC2=O)sc1=Nc1nccs1,5,4,11,·
Oc1ccc(C=NN(c2ccccc2)c2ccccc2)cc1O,1,13,7,·
CCn1cc(C(=O)O)c(=O)c2cnc(N3CCN(C(=S)Nc4ccccc4)CC3)nc21,4,17,-7,17
CC(=NNc1ccccc1)C(=NO)C(=O)Nc1ccccc1,-4,2,·,·
Cc1ccc(C)c2c1cc(C)c1nnc(SCC(=O)N3CCCc4ccccc43)n12,7,1,-2,0
Clc1ccc(CCC(Cn2ccnc2)Sc2c(Cl)cccc2Cl)cc1 (configuration not stated),98*,99*,·,99
O=C(Nc1ccc(S(=O)(=O)N2CCOCC2)cc1)c1cccs1,-1,1,·,-4
CC(=O)OCC1=C(C(=O)O)N2C(=O)[C@@H](NC(=O)Cc3cccs3)[C@H]2SC1,99*,99*,·,4
CN(C)CCCN(C(=O)c1ccc(S(=O)(=O)N(C)C2CCCCC2)cc1)c1nc2ccc(F)cc2s1,-7,-1,6,-3
COc1ccccc1C(=O)Nc1ccccc1SC(=O)c1ccccc1OC,89*,22,-3,5
CC(=NN=C1NC(=O)CC(C(=O)O)S1)c1ccccc1 (configuration not stated),-3,10,7,·
CCCCCCn1c(=O)c(C(=O)Nc2ncccc2O)c(O)c2ccccc21,-2,9,9,8
O=C(Nc1nnc(C2=COCCO2)o1)c1cccc(Br)c1,99*,92*,3,87
CCOc1ccc(-n2c(SCc3ccc([N+](=O)[O-])cc3)nnc2-c2ccccc2)cc1,86*,59,5,6
CCN(CC)C(=O)CSC(Nc1ccc(F)cc1)=C(C#N)C#N,4,6,-1,0
